This is a sample that favours compounds with a hit; in the whole collection about 2.3% have one here.
697 NFkB inh: inhibitors of PMA/ionomycin-induced NF-kB reporter, 697 cells, primary screen, B-cell NF-kB inhibitor project, cell-based, luminescence, uHTS; 697 B-cell NF-kB luciferase reporter, 16 h; inhibition, % at 4 µM; 330,000 tested, 0.33% active; AID 435022, 2010; in the data active = inhibition above about 35%
Jurkat NFkB inh: inhibitors of induced NF-kB luciferase reporter, primary screen, TCR NF-kB activation inhibitor project, cell-based, luminescence, uHTS | Jurkat, PMA/ionomycin-induced NF-kB luciferase reporter | inhibition, % at 4 µM | 330,000 tested, 0.53% active | AID 435003, 2010; in the data active = inhibition above about 50%
EBV LMP1 NFkB: EBV LMP1-driven NF-kappaB luciferase reporter inhibitors, primary screen, cell-based, luminescence, single point; inhibition, % at 12.5 µM; LMP1-induced NF-kappaB luciferase reporter cells; 350,000 tested, 0.69% active; AID 504558, 2011; in the data active = inhibition above about 41%;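 note: 0% = neutral control wells and 100% = reference inhibitor control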
Gli-Sufu antag: Gli-Sufu pathway antagonists, primary screen, luciferase luminescence, Sufu-KO-LIGHT cells, uHTS | AID 588413, 2011 | 340,000 tested, 0.74% active | inhibition, % at 5 µM | Sufu-KO-LIGHT fibroblasts, Gli luciferase reporter luminescence;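 active = inhibition above about 55%, limit read from the data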;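 note: 0% = DMSO-treated cells and 100% = wells with medium but no cells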
Shn3 3UTR inh: reduction of Shn3 3'UTR firefly luciferase signal, primary screen, Schnurri-3 inhibitor project, cell-based, Clone20 osteoblasts, set 2 | Clone20 osteoblast Shn3 3'UTR firefly luciferase, 24 h | inhibition, % at 12.5 µM | 360,000 tested, 0.52% active | AID 588674, 2011;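 active = mean inhibition of at least 75% with every replicate also reaching 75%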;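 note: 0% = median of neutral control wells and 100% = pilot-screen positive control compound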
MITF TRPM1 inh: inhibitors of MITF-dependent TRPM1 promoter reporter, primary screen, cell-based, SK-MEL-5, single point, luciferase. SK-MEL-5 TRPM1 promoter luciferase, 24 h. 330,000 tested, 0.83% active. inhibition, % at 12.5 µM;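 active = mean inhibition across replicates of 60% or more, whatever share of single replicates reaches that level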
Gli-Sufu confirm: Gli-SUFU pathway antagonists, confirmation, single concentration, luciferase luminescence, Sufu-KO-LIGHT cells | AID 602428, 2012 | shares compounds with Gli-Sufu antag | Gli luciferase reporter | inhibition, % at 5 µM | 2,500 tested, 40% active;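 active = mean inhibition at 5 µM reaching about 45%, limit read from the data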;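 note: plate controls were DMSO-treated cells for no effect and wells lacking cells for full effect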
SufuKO cytotox: cytotoxicity in Sufu-KO-LIGHT cells, confirmation, cytotoxicity control for Gli-SUFU antagonist project, cell-based, ATP luminescence, single concentration; shares compounds with Gli-Sufu antag; cytotoxicity, % at 5 µM; 2,500 tested, 32% active;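 active = mean cytotoxicity at 5 µM above about 25%, limit read from the data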;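 note: cells exposed to compound overnight for roughly 16 to 18 hours; plate controls were DMSO wells with cells for no effect and medium without cells for full effect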
Wnt3a cs: Wnt3a reporter signal inhibition, confirmation, counter-screen for Gli-SUFU antagonist project, Wnt-LIGHT cells, luminescence, single concentration; shares compounds with Gli-Sufu antag; Wnt3a-driven luciferase reporter; inhibition, % at 6.25 µM; 2,500 tested, 20% active;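 active = mean inhibition above about 25%, limit read from the data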
* hit, by the source's call; · = no result shown.

SMILES | 697 NFkB inh | Jurkat NFkB inh | EBV LMP1 NFkB | Gli-Sufu antag | Shn3 3UTR inh | MITF TRPM1 inh | Gli-Sufu confirm | SufuKO cytotox | Wnt3a cs
COc1ccc(/C=C2\Sc3ccc(C(=O)N4CCN(Cc5ccccc5)CC4)cc3N(C)C2=O)cc1OC | -13 | 33 | 29 | 99* | 65 | 60 | 13 | 13 | -7
C/C=C(/C)C(=O)O[C@@H]1[C@H](OC(=O)C=C(C)C)c2c(ccc3ccc(=O)oc23)OC1(C)C | -12 | 2 | -3 | 31 | 34 | -4 | · | · | ·
C=CCOc1ccc(CNc2nccs2)cc1 | 18 | 8 | -5 | -26 | -44 | -45 | · | · | ·
Cc1cc(C[n+]2cc(Br)ccc2N)c2ncccc2c1 | 15 | 37 | 6 | 52 | 92* | -5 | 53* | 34* | -3
COCCNc1nc(C)cc(-c2cc(C(=O)Nc3ccccc3)on2)n1 | -7 | 12 | -2 | -12 | 2 | -11 | · | · | ·
CCS(=O)(=O)c1ccc(OC)c(N=Nc2ccc(O)c3ncccc23)c1 | -20 | 6 | -7 | 11 | 40 | 12 | · | · | ·
COC(=O)c1sc(N)c(C(=O)OC)c1CSc1nnnn1C | 7 | -4 | 0 | 99* | -5 | -4 | 24 | 2 | 11
COCCCNC(=O)CCc1nnc(Cc2ccc(-c3ccccc3)cc2)o1 | 1 | -16 | 4 | 6 | 0 | -14 | · | · | ·
Cn1cnc(S(=O)(=O)N2CCN(C(c3ccccc3)c3ccccc3)CC2)c1 | -17 | -7 | 0 | -2 | -1 | 1 | · | · | ·
CCN1CCCC1CNC(=O)c1ccc2c(c1)NC(=O)/C(=C\c1ccccc1Cl)S2 (stereo not drawn) | · | · | -20 | · | -13 | · | · | · | ·
CCOC(=O)C1CCN(C(=O)CCc2c(C)nc3cc(-c4ccccc4)nn3c2C)CC1 | 29 | 24 | 6 | 30 | 32 | 30 | · | · | ·
CCCCCCCCNC(=O)/C(C#N)=C/c1ccc(SC)cc1 | 3 | 15 | 4 | -3 | -36 | 16 | · | · | ·
CSc1nnc(-c2ccc([N+](=O)[O-])cc2)o1 | -3 | 2 | -9 | 93* | -3 | -16 | 24 | 0 | 1
Cc1nc2ccccc2n1Cc1n[nH]c(=S)n1-c1ccc(Cl)cc1 | 13 | 8 | 5 | -6 | 14 | -5 | · | · | ·
Cc1ccc(S(=O)(=O)N2CCN(C(=O)CNC(=O)c3ccc(Cl)cc3)CC2)cc1 | -13 | 2 | -6 | 5 | 17 | 2 | · | · | ·
O=C(C[C@H]1C/C=C\C[C@H](NC(=O)OCC2c3ccccc3-c3ccccc32)C(=O)OC[C@H](Cc2ccccc2)NC1=O)N[C@H](CO)Cc1ccccc1 | -1 | -10 | -1 | 49 | 20 | 2 | · | · | ·
CCCCN(CCCC)C(=O)CN(C)S(=O)(=O)c1ccc2c(c1)n(C)c(=O)c(=O)n2C | 14 | 15 | 6 | 3 | 9 | 10 | · | · | ·
Cc1oc(-c2ccccc2)cc1C(N)=O | 0 | 10 | 3 | 100* | · | -16 | 8 | 9 | -20
OC(CSc1ccccc1)CN1CCN(c2cccc(Cl)c2)CC1 (stereo not drawn) | · | · | 0 | 50 | 1 | 0 | 23 | 4 | -37
CC1(C)CC2CC(C)(CN2c2ncnc3ccccc23)C1 (stereo not drawn) | -43 | 26 | 0 | 53 | 65 | 12 | 40 | 4 | 21
CCC(CC)COC(=O)C1=C(C)NC(=O)NC1c1cccc([N+](=O)[O-])c1 (stereo not drawn) | -64 | -23 | -2 | 62* | 20 | 3 | 25 | 3 | -25
CCOc1ccc(-c2noc(-c3cccnc3)n2)cc1OCC | -15 | -23 | · | -37 | -19 | · | · | · | ·
O=C(C[C@@H]1C/C=C\C[C@H](NC(=O)OCC2c3ccccc3-c3ccccc32)C(=O)OC[C@H]2CCCN2C1=O)N[C@H](CO)Cc1ccccc1 | 18 | 3 | 10 | 68* | 80 | -9 | 65* | 24 | -19
Cc1cccc(CNc2ncnc3ccc(-c4ccc5c(c4)OCCO5)cc23)c1 | -28 | -2 | -15 | -3 | 8 | 31 | · | · | ·
C[C@@H]1COC(=O)[C@H](NC(=O)OCC2c3ccccc3-c3ccccc32)C/C=C\C[C@@H](CC(=O)N[C@@H](CO)Cc2ccccc2)C(=O)N1 | 3 | -3 | 4 | 59* | 72 | 6 | 57* | 19 | -59
SMILES | 697 NFkB inh | Jurkat NFkB inh | EBV LMP1 NFkB | Gli-Sufu antag | Shn3 3UTR inh | MITF TRPM1 inh | Gli-Sufu confirm | SufuKO cytotox | Wnt3a cs
CCC(O)(CC)C(=O)NN(C(=O)CCl)c1ccccc1 | -43 | -14 | -10 | -24 | -1 | 8 | · | · | ·
CCNc1ccc(S(=O)(=O)C(F)(F)F)cc1NC(=O)C12CCC(CC1)C2 | -37 | -15 | 2 | 2 | 17 | 2 | · | · | ·
COCCN(Cc1cc2c(C)cc(C)cc2nc1Cl)C(=O)c1ccccc1F | -14 | 0 | 7 | 58* | 84 | · | 26 | 15 | -27
CCn1c(Cn2nnc(-c3ccccc3)n2)nnc1SCc1ccc(Cl)c(Cl)c1 | -43 | 1 | -13 | -11 | 17 | 6 | · | · | ·
O=S(=O)(NCc1cn2ccccc2n1)c1cc(F)ccc1F | -1 | -13 | -1 | 62* | -1 | 5 | 26 | 8 | -14
CCN(CCNCC(O)COc1ccccc1C(C)C)c1cccc(C)c1 (stereo not drawn) | 1 | -9 | 1 | -3 | 22 | -7 | · | · | ·
O=C(c1ccc(Cl)cc1)N(Cc1ccc(Br)cc1)N1C(=O)CCC1=O | -4 | 5 | 9 | 11 | -8 | 1 | · | · | ·
CC1=NN(C(N)=S)C(=O)C1N=Nc1ccc(O)cc1 (stereo not drawn) | -20 | 14 | -6 | 57* | 43 | -3 | 39 | 11 | -63
NC(=O)CC(NC(=O)c1ccccc1)c1ccc(N2CCCCCC2)c([N+](=O)[O-])c1 (stereo not drawn) | -15 | 14 | 5 | 56* | 75 | -1 | 36 | 21 | -44
COc1ccccc1N1CCN(C(=O)c2oc3ccc(F)cc3c2C)CC1 | -9 | 22 | -20 | 4 | -3 | -3 | · | · | ·
